# According to PubChem BioAssay AID463195 (Sanford-Burnham Center for Chemical Genomics, 2010):
# In all, about 330,000 compounds went through this assay and about 4,600 (1.4%) were called active. This is one part of a sample in which actives are shown more often than they occur. A number with no mark means an inactive call.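 How the source made its calls: active means inhibition of 40% or more at the single tested concentration; inactive means the rest.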
# Assay: growth inhibitors of isogenic TIM10 control yeast, primary screen, counter-screen for tim10-1 yeast inhibitor project, luminescence, uHTS (AID 463195);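 further: wild-type TIM10 isogenic control strain grown at permissive 25 °C; 0% = DMSO yeast wells and 100% = minimal medium wells without yeast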
# Details: S. cerevisiae TIM10 strain growth, BacTiter-Glo luminescence, 24 h; at 10 µM; hits give high values
row,SMILES,inhibition
1,CSc1ccc(C(=O)C2CCCN(C(=O)c3ccc(C)nc3)C2)cc1 (stereo not drawn),-8.56%
2,CCn1c(=O)c(=O)n(CC)c2cc(S(=O)(=O)N3CCc4ccccc43)ccc21,14.7%
3,COc1cccc(CNc2nc(C(F)(F)F)nc3ccccc23)c1,44.2% (active)
4,CC1CC2=C(CC1/C=N/NC(N)=S)C(C)(C)CCC2 (stereo not drawn),13.8%
5,O=c1c2ccccc2nnn1CSc1nc2sc3c(c2c(=O)n1CC1CCCO1)CCC3 (stereo not drawn),25.8%
6,S=C(NNC(=S)NC1CC2CCC1C2)NC1CC2C=CC1C2 (stereo not drawn),31.5%
7,COc1ccc(C2CC(=O)Oc3ccc(C(C)(C)C)cc32)cc1 (stereo not drawn),-0.738%
8,CCOC(=O)CSc1nc(N2CCOCC2)c2c(c1C#N)CC(C(C)C)OC2 (stereo not drawn),20%
9,COc1ccccc1C1=CC(=O)C[C@H](c2ccc(F)cc2)C1,-15.1%
10,O=C(CN1CCN(c2nc(-c3ccccc3)cs2)CC1)NCc1ccc2c(c1)OCO2,18.3%
11,CCOC(=O)c1ccc(N2C(=O)CC(N3CC(C)OC(C)C3)C2=O)cc1 (stereo not drawn),8.24%
12,O=C(OCC(=O)c1c[nH]c2ccccc12)c1cccc(O)c1,5.38%
13,COc1ccccc1CNC(=O)CCCNS(=O)(=O)c1cccc2nsnc12,0.215%
14,CN(CC(=O)NC(=O)Nc1ccccc1F)Cc1ccccc1,2.75%
15,COc1ccc2[nH]cc(/C=C(/C#N)S(=O)(=O)c3ccccc3)c2c1,54.5% (active)
16,CCOCCCN1C(=O)C2C(C(=O)Nc3ccc(OCC)cc3)C3C=CC2(O3)C1C(=O)NC1CCCCC1 (stereo not drawn),5.11%
17,O=C1OCCN1C(=O)[C@H]1[C@H](c2ccc(F)cc2)C(c2ccccc2)=NN1c1ccc(Br)cc1,16.8%
18,Oc1cccc2ccc(/C=C/c3ccc(Br)s3)nc12,15.2%
19,O=C(COC(=O)c1cc([N+](=O)[O-])ccc1NCc1ccccc1)NC1CCCCC1,-9.16%
20,COc1ccc(-n2cnc3cc(NCc4ccco4)ccc32)cc1,35.3%
21,O=C(CSc1ccc(-c2ccco2)nn1)Nc1cccc(F)c1,6.71%
22,CC1CCCCC12NC(=O)N(CC(=O)OCc1c(F)cccc1Cl)C2=O (stereo not drawn),1.25%
23,CCc1ccc(OCC(=O)NCC(c2ccc(Cl)cc2)N2CCCCC2)cc1 (stereo not drawn),42.7% (active)
24,Cn1c(-c2sc3cc(C(F)(F)F)cnc3c2-c2ccccc2)n[nH]c1=S,-3.83%

row,SMILES,inhibition
1,COC(=O)C(C)NC(=O)COc1ccc2ccccc2c1 (stereo not drawn),4.55%
2,O=C(Oc1ccc([N+](=O)[O-])cc1)c1ccc2ccccc2n1,40.4% (active)
3,CC1(C)CC(=O)C=C(NCCN2CCNCC2)C1,5.33%
4,Cc1noc(C)c1S(=O)(=O)Nc1ccc(C(=O)N2CCN(c3ccc(F)cc3)CC2)cc1,3.71%
5,O=C(CCC1CCCN(C(=O)c2ccc(F)c(F)c2)C1)N1CCN(c2ccccn2)CC1 (stereo not drawn),13.4%
6,CC(=O)N(Cc1cccs1)C1CCOC(C)(C)C1 (stereo not drawn),-0.323%
7,O=C(Nc1ccc2oc(-c3ccc4ccccc4c3)nc2c1)c1cccs1,0.529%
8,COc1ccc(C(=O)Nc2ccccc2C(=O)N/N=C/c2ccccc2OC)cc1,64.2% (active)
9,CCOC(=O)c1ccc(N2C(=O)CC(N3CCC(C(=O)OCC)CC3)C2=O)cc1 (stereo not drawn),41.3% (active)
10,COc1ccc(S(=O)(=O)N2CCN(C(C)C(=O)Nc3ccc(C(C)C)cc3)CC2)cc1 (stereo not drawn),44.9% (active)
11,CC/S(CC1CC1(Cl)Cl)=N\S(=O)(=O)c1ccc(C)cc1 (stereo not drawn),0.564%
12,COCCCC1CCN(C(=O)C2CCC(=O)N(C3CCCCCC3)C2)CC1 (stereo not drawn),2.49%
13,CC1=C(C(=O)Nc2cc(C)ccn2)C(c2cnn(C)c2)C2=C(CC(c3ccccc3)CC2=O)N1 (stereo not drawn),6.51%
14,S=C(NCC1COc2ccccc2O1)Nc1ccc(Br)cc1 (stereo not drawn),-1.91%
15,O=C(NC(Nc1nc2ccc([N+](=O)[O-])cc2s1)(C(F)(F)F)C(F)(F)F)c1ccccc1,76.9% (active)
16,Cc1cc(C(C)(C)C)cc(C)c1N,-4.47%
17,CC(=O)Nc1cccc(OCC(=O)/C=C2\N(C)c3ccccc3C2(C)C)c1,14.8%
18,Cn1c(=O)c2c(nc(NCCNC(=O)c3ccco3)n2Cc2ccccc2F)n(C)c1=O,-1.93%
19,O=C(CCN1CCN(c2ccccc2)CC1)NNC(=S)Nc1ccccc1,1.6%
20,COc1ccc(/C=C(\C#N)C(=O)OCC(=O)N(C)C2CCS(=O)(=O)C2)cc1 (stereo not drawn),4.8%
21,O=C(OCCO)c1cc(Cl)c(C(=O)OCCO)cc1Cl,-2.48%
22,Cc1cccc(NC(=S)Nc2ccc(Cl)c(Cl)c2)c1,24.3%
23,O=C(Nc1ccc([N+](=O)[O-])cc1)C1CC12CCC2 (stereo not drawn),14.3%
24,CC1=C(C)CC(C(=O)NNC(=O)c2csc3c2CCC(C(C)(C)C)C3)C(C(=O)O)C1 (stereo not drawn),5.91%

row,SMILES,inhibition
1,O=C(N/N=C/c1cccc(O)c1)c1cc2c(ccc3ccccc32)o1,7.41%
2,COc1ccc(Cn2c(-c3ccc(Cl)cc3)c[n+]3ccccc23)cc1,45.6% (active)
3,Cc1cccc([C@@H]2[C@@H]3C(=O)N(Cc4ccccc4)C(=O)[C@@H]3[C@]3(C)C(=O)N(c4ccc(Br)cc4)C(=O)N23)c1,4.22%
4,O=C(O)c1ccc(N/N=C/c2cn(-c3ccccc3)nc2-c2cccs2)cc1,56.3% (active)
5,Cc1ccc(NC(=O)COC(=O)CN2CCCCCC2=O)c(C)c1,7.63%
6,Cc1ccc2[nH]c3c(=O)n(CC(=O)NCCc4ccc(Cl)cc4)ncc3c2c1,-0.819%
7,O=C(N/N=C/c1cccc(OCc2ccccc2)c1)c1ccc(Br)o1,26.3%
8,CC1CCCCC1NC(=O)/C(C#N)=C/C=C/c1ccccc1[N+](=O)[O-] (stereo not drawn),47.3% (active)
9,Cc1ccc2nc(-c3ccc(Br)cc3)cn2c1,40.3% (active)
10,CC(C)n1c(O)c(N=Nc2ccccn2)c2ccccc21,3.1%
11,N#C/C(=C\c1ccccc1C(F)(F)F)C(=O)Nc1ccccc1F,47.5% (active)
12,Cc1ccc(N2C(=O)C3C4C=CC(CC4)C3C2=O)cc1Cl (stereo not drawn),96.9% (active)
13,COc1ccccc1/C=C/C(=O)NC1CC2CCC1C2 (stereo not drawn),18.9%
14,CSCCC(NC(=O)c1ccccc1)C(=O)N1CCCCCCC1 (stereo not drawn),2.09%
15,CC(C)COc1ccc(C(=O)OCC(=O)NCCC2=CCCCC2)cc1,11.3%
16,Cc1ccc(C(=O)Nc2ccc(C)c(S(=O)(=O)N(C)C)c2)s1,10.9%
17,C[C@@H]1C(c2ccc(F)cc2)=NN(c2ccc(Br)cc2)[C@H]1C(=O)N1CCOC1=O,44.2% (active)
18,COC(=O)c1ccc(S(=O)(=O)N2CCc3ccccc3C2)cc1,-8.05%
19,c1ccc(-c2ccnc3nc(-n4cccc4)nn23)cc1,14.7%
20,Clc1cccc(-c2nc(NCC3CCCO3)c3ccccc3n2)c1 (stereo not drawn),26.8%
21,O=C(Nc1ccc2oc(-c3ccccc3F)nc2c1)c1ccco1,67.2% (active)
22,Cc1ccc(-c2cn3cc([N+](=O)[O-])ccc3n2)cc1,-29.9%
23,Cc1ccc(-c2noc(C3CCCN(C(=O)c4cccc(Cl)c4)C3)n2)o1 (stereo not drawn),-12.1%
24,S=c1[nH]nc(CSCc2ccc(Cl)cc2Cl)n1-c1ccccc1,38.8%

row,SMILES,inhibition
1,O=C1C2C3C=CC(C4CC34)C2C(=O)N1c1nccs1 (stereo not drawn),-2.66%
2,CCOC(=O)CNC(=O)CSc1ccc2nnc(-c3cccnc3)n2n1,-17.7%
3,Cc1ccc(NNC(=O)c2c(F)cccc2Cl)cc1Cl,11.3%
4,COc1ccc(Cc2nnc(N/N=C/c3ccccc3O)[nH]c2=O)cc1OC,9.37%
5,COc1cc(NC(=O)C2CC(c3ccccc3O)=NO2)c(OC)cc1Cl (stereo not drawn),-3.49%
6,CC(C)NC(=O)/C(C#N)=C\c1ccc(N(C)C)c(Br)c1,55.1% (active)
7,O=C1OC[C@@H]2CCCN2C(=O)[C@H](CC(=O)N(CCO)Cc2ccccc2)C/C=C\CC[C@@H]1Cc1ccc(F)cc1,1.13%
8,CC(=O)CSc1nnc(CSc2ncccn2)n1C1CCCCC1,3.42%
9,Cc1no[n+]([O-])c1COc1ccccc1/C=C1\NC(=S)NC1=O,-3.3%
10,NC(=O)CC(NC(=O)Cc1ccc(Br)cc1)c1ccc(NC2CC3CCC2C3)c([N+](=O)[O-])c1 (stereo not drawn),11.3%
11,COc1ccc(NC(=O)c2ccc(C#CC(C)(C)O)cc2)cc1,12%
12,Cc1cc(NC(=O)CSc2ncc(C(F)(F)F)cc2Cl)no1,-8.23%
13,CCOC(=O)C(=CNc1cccc(C)n1)C(=O)OCC,-4.77%
14,Cc1[nH]n(C(N)=S)c(=O)c1N=Nc1ccc(Cl)cc1Cl,50.4% (active)
15,c1ccc(-c2nc(NCc3ccco3)c3ccccc3n2)cc1,49.9% (active)
16,O=C(NCCCCc1ccccc1)C1CC(c2ccc([N+](=O)[O-])cc2)=NO1 (stereo not drawn),-15.3%
17,O=[N+]([O-])c1ccccc1S(=O)(=O)Nc1cccc2cccnc12,44.6% (active)
18,N#CCC(=O)N/N=C/c1cn(Cc2ccc3ccccc3c2)c2ccccc12,-20.2%
19,O=C(N/N=C/c1ccc(O)c(O)c1)C1c2ccccc2Oc2ccccc21,-9.32%
20,O=C(COC(=O)c1ccc([N+](=O)[O-])o1)NC12CC3CC(CC(C3)C1)C2,44.7% (active)
21,O=C(Cn1c(N2CCN(C/C=C/c3ccccc3)CC2)nc2ccccc21)c1ccccc1,30.9%
